{
  "source": "PubChem BioAssay AID602449",
  "about": "(Sanford-Burnham Center for Chemical Genomics, 2012)",
  "note": "Hit rate of the full screen: of about 360,000 compounds, about 5,000 (1.4%) were called active. This is one part of a sample in which actives are shown more often than they occur.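 How the source made its calls: active means inhibition of 50% or more, scaled per plate between neutral and stimulator controls; inactive means the rest.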",
  "data": [
    {"assay": "mitochondrial permeability transition pore inhibitors, primary screen, biochemical, isolated mouse mitochondria, absorbance (AID 602449);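 further: 0% = DMSO wells given calcium and 100% = 1 mM EGTA wells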", "details": "Ca2+ swelling absorbance, 30 min, at 10 µM, hits give high values", "values": [
      {"smiles": "Cc1ccc(C)c(NC(=S)NCC(c2cccnc2)N2CCOCC2)c1", "note": "(stereo not given)", "inhibition": "-1.7% (inactive)"},
      {"smiles": "CCCN(CCC)c1c([N+](=O)[O-])c(=O)oc2ccccc12", "inhibition": "-6.7% (inactive)"},
      {"smiles": "CNC(=O)Nc1cc(C(C)(C)C)no1", "inhibition": "-2.3% (inactive)"},
      {"smiles": "CC(=O)c1ccc(NC(=O)Nc2ccc([N+](=O)[O-])cc2C)cc1", "inhibition": "94.4% (active)"},
      {"smiles": "Cc1ccc(Nc2nc(CSc3nnc(-c4ccncc4)n3-c3ccccc3C)cs2)cc1", "inhibition": "2.2% (inactive)"},
      {"smiles": "COc1ccc(CNS(=O)(=O)c2cc(-c3cc(C)no3)ccc2C(C)C)cc1", "inhibition": "-0.4% (inactive)"},
      {"smiles": "Cc1ccc2c(c1)C1CN(C)CCC1N2S(=O)(=O)c1cccc(F)c1", "note": "(stereo not given)", "inhibition": "0.2% (inactive)"},
      {"smiles": "Cc1ccc(CNC(=O)[C@@H](NC(=O)Cc2ccccc2)C(C)C)cc1", "inhibition": "0.5% (inactive)"},
      {"smiles": "O=C(CSc1nnc(-c2cccs2)n1Cc1ccco1)c1ccc2c(c1)OCO2", "inhibition": "-1.2% (inactive)"},
      {"smiles": "CCC(C)[C@H]1COCCS(=O)(=O)N1Cc1ccc(C)cc1", "note": "(stereo not given in full)", "inhibition": "-0.2% (inactive)"},
      {"smiles": "Cc1ccccc1C(=O)NC(=S)Nc1ccc(N2CCN(C(=O)c3ccccc3)CC2)cc1", "inhibition": "57.1% (active)"},
      {"smiles": "O=C(NNC(=O)c1ccc(-c2ccccc2)cc1)Nc1ccccc1", "inhibition": "2.8% (inactive)"},
      {"smiles": "CC(=O)c1c(C)[nH]c(C(=O)COC(=O)c2cccc(S(=O)(=O)N(C)c3ccccc3)c2)c1C", "inhibition": "99.3% (active)"},
      {"smiles": "Cc1cc(Cl)ccc1-c1nc(NCCN(C)C)nc2ccsc12", "inhibition": "1.8% (inactive)"},
      {"smiles": "Cc1ccc(SCCSc2ncccn2)cc1", "inhibition": "1.5% (inactive)"},
      {"smiles": "Cn1nccc1NC(=O)Nc1ccc(OC(F)(F)F)cc1", "inhibition": "60.1% (active)"},
      {"smiles": "Cn1c(N2CCOCC2)c(C=O)c2ccccc21", "inhibition": "-0.1% (inactive)"},
      {"smiles": "COc1ccc(C(=O)OCC(=O)Nc2cccc(C(C)=O)c2)cc1OC", "inhibition": "-2% (inactive)"},
      {"smiles": "O=C(NNc1c2ccccc2nc2ccccc12)c1cc2ccccc2cc1O", "inhibition": "104% (active)"},
      {"smiles": "COc1ccc(Br)cc1C(=O)Nc1cccc(C)c1C", "inhibition": "-1.2% (inactive)"},
      {"smiles": "Cc1nccn1CCC1CCCCN1C(=O)CCc1nnc(-c2ccsc2)o1", "note": "(stereo not given)", "inhibition": "-1.2% (inactive)"},
      {"smiles": "COc1ccc(C2(C)ON(c3ccccc3C(F)(F)F)C2=O)cc1", "note": "(stereo not given)", "inhibition": "-1.7% (inactive)"},
      {"smiles": "CN(C)Cc1c(C#N)c2ccccc2n1C", "inhibition": "-1.4% (inactive)"},
      {"smiles": "CC(C)NS(=O)(=O)c1ccc(NC(=O)C2CCCCC2)cc1", "inhibition": "-1.2% (inactive)"},
      {"smiles": "COc1ccccc1NC(=O)CCSc1nnc(-c2ccc(O)cc2)o1", "inhibition": "-1.6% (inactive)"},
      {"smiles": "c1ccc2c(C[n+]3csc4ccccc43)cccc2c1", "inhibition": "-1.7% (inactive)"},
      {"smiles": "Cc1ccc(C(=O)NCC(=O)O)s1", "inhibition": "-1.7% (inactive)"},
      {"smiles": "O=C(CC(O)(C(F)(F)F)C(F)(F)F)Nc1ccc(Cl)c(Cl)c1", "inhibition": "84.6% (active)"},
      {"smiles": "Cc1ccc(-n2ncc3c(Nc4cccc(C(=O)O)c4)ncnc32)cc1", "inhibition": "3.4% (inactive)"},
      {"smiles": "CC(NS(=O)(=O)c1ccc(Cl)cc1)C(=O)Nc1ccc2c(c1)OCCO2", "note": "(stereo not given)", "inhibition": "-0.3% (inactive)"},
      {"smiles": "O=C(CNC(=O)OCc1ccccc1)Oc1cc2oc(=O)cc(-c3ccccc3)c2cc1Cl", "inhibition": "7.5% (inactive)"},
      {"smiles": "O=C(Cc1ccc(Cl)c(Cl)c1)Nc1ccc(SC(F)F)cc1", "inhibition": "82% (active)"},
      {"smiles": "O=C(Nc1nnc(SCc2c(Cl)cccc2Cl)s1)c1cccc([N+](=O)[O-])c1", "inhibition": "91.5% (active)"},
      {"smiles": "O=S(=O)(c1ccccc1)N1CCC(c2ccccc2)CC1", "inhibition": "1.4% (inactive)"},
      {"smiles": "COC(=O)/C(C#N)=C/c1occc1C", "inhibition": "1.6% (inactive)"},
      {"smiles": "COC(C[C@H](O)CC(=O)COCc1ccccc1)OC", "inhibition": "-0.4% (inactive)"},
      {"smiles": "Cc1ccc(C(=O)Nc2ccn(C)n2)cc1", "inhibition": "1.3% (inactive)"},
      {"smiles": "COc1ccc(NC(=S)NCc2cccs2)c(OC)c1", "inhibition": "2.2% (inactive)"},
      {"smiles": "Cc1ccc(-n2cc(CN(C)Cc3nccn3C)c(-c3cccc(C)c3)n2)cc1", "inhibition": "0.5% (inactive)"},
      {"smiles": "CCC(C)(C)NC(=O)CN(C(=O)CCC(=O)Nc1nccs1)c1ccc2c(c1)OCO2", "inhibition": "0.4% (inactive)"},
      {"smiles": "O=C(O)CCCC(=O)Nc1ccc(Oc2cccc(C(F)(F)F)c2)nc1", "inhibition": "0.9% (inactive)"},
      {"smiles": "CC(C)(C)n1c(=O)[nH]c2c(c1=O)CCC2", "inhibition": "-1.7% (inactive)"},
      {"smiles": "Cc1nn(Cc2ccccc2)c2c1C(c1ccccc1)C(C#N)=C(N)O2", "note": "(stereo not given)", "inhibition": "81.3% (active)"},
      {"smiles": "O=[N+]([O-])c1ccc(NS(=O)(=O)c2ccccc2)c(Cl)c1", "inhibition": "86.7% (active)"},
      {"smiles": "O=C(Nc1nnc(COc2ccccc2)s1)Nc1ccccc1F", "inhibition": "6.4% (inactive)"},
      {"smiles": "CCOC(=O)c1ccccc1NC(=O)CSc1nc2c(sc(=S)n2CC)c(=O)[nH]1", "inhibition": "5.4% (inactive)"},
      {"smiles": "CCN(CC(=O)Nc1c(F)cccc1F)C(=O)c1cnc(C)cn1", "inhibition": "1.7% (inactive)"},
      {"smiles": "O=S(=O)(Nc1ccccc1)c1ccc(NS(=O)(=O)c2cccs2)cc1", "inhibition": "-0.1% (inactive)"},
      {"smiles": "N#Cc1c(NC(=O)CCCl)sc2c1CCCCC2", "inhibition": "0.2% (inactive)"},
      {"smiles": "O=C(O)c1ccc([N+](=O)[O-])cc1Sc1ccsc1", "inhibition": "0.7% (inactive)"},
      {"smiles": "CC/C(=N\\NC(=O)c1ccccc1Cl)c1ccc(Br)s1", "inhibition": "-0.9% (inactive)"},
      {"smiles": "O=C(Nc1cc(S(=O)(=O)N2CCOCC2)ccc1Cl)c1cc(=O)c2ccccc2o1", "inhibition": "-1.5% (inactive)"},
      {"smiles": "COC(=O)[C@@H](Cc1ccccc1)NC(=O)NCCc1ccccc1", "inhibition": "0.6% (inactive)"},
      {"smiles": "COc1ccc(OCCCC(=O)OC(C)C(=O)Nc2ccccc2[N+](=O)[O-])cc1", "note": "(stereo not given)", "inhibition": "0.5% (inactive)"},
      {"smiles": "C=CC[n+]1c(-c2ccc(C)cc2)csc1NNC(=O)Nc1ccccc1", "inhibition": "86.7% (active)"},
      {"smiles": "CCC1C=C(c2ccccc2)C=CN=C1N(CC)CC", "note": "(stereo not given)", "inhibition": "-0.1% (inactive)"},
      {"smiles": "CCC1CCCCN1C(=S)Nc1ccc(SC(F)F)cc1", "note": "(stereo not given)", "inhibition": "34% (inactive)"},
      {"smiles": "O=C(COc1ccc(F)cc1Br)NCC1COc2ccccc2O1", "note": "(stereo not given)", "inhibition": "1.6% (inactive)"},
      {"smiles": "CCCCN1C(N)=NC[C@@H]1Cc1ccccc1", "inhibition": "-0.6% (inactive)"},
      {"smiles": "CCCc1nc(N)nc2c1C(=O)CC(C)(C)C2", "inhibition": "-2.5% (inactive)"}
    ]}
  ]
}
